Source: PubChem BioAssay (Tox21)
Results filed as inconclusive are left out. Activity calls are given as the source filed them. Calls follow the shape of the dose curve; as a rule, active = well fitted activation curve with a large enough effect in the repeat runs; inconclusive = weak or mixed curves; inactive = flat fitted curve, though single readings scatter.

test: A CellTox Green Cytotoxicity Assay to monitor cytotoxicity in HEK293 cells - 16 hour (AID 1224888); conditions: CellTox Green fluorescence; series mostly up to 76.8 µM; activity change: at the top concentration; also: nearly all actives have a fitted effect of over 35% in size
Source text: National Center for Advancing Translational Sciences [NCATS]
NIH Chemical Genomics Center [NCGC]
U.S. Environmental Protection Agency [EPA]
National Institutes of Environmental Health Sciences [NIEHS]
National Toxicology Program [NTP]
Cell-based models are critical for drug discovery. Determining the natural cytotoxic effects resulting from test compounds is an essential research activity. A CellTox Green Cytotoxicity Assay to monitor cytotoxicity in real time of continues cell culture during 40 hours of the compound treatment was used to screen Tox21 10K library compounds in Hek293 cells. CellTox Green Cytotoxicity Assay is a nonlytic, homogeneous, biofluorescent method to measure cytotoxicity in cell culture after experimental manipulation. The assay system uses a proprietary asymmetric cyanine dye that is excluded from viable cells but preferentially stains the dead cell's DNA. […] Viable cells produce no appreciable increases in fluorescence. Therefore, the fluorescence signal produced by the binding interaction with dead cell DNA is proportional to cytotoxicity.
The mixture of Hek293 cell suspension and reagents were dispensed at 600cells/6 ul/well in 1536-well tissue culture treated black solid bottom plates using a Multidrop dispenser. After the assay plates were incubated at a 37 C/5% CO2 incubator for 5 hours, 23 nL of compounds dissolved in DMSO, positive and negative controls was transferred to the assay plate by a pintool work station. The plates were incubated at 37 C for 40 hours. The fluorescence intensity were measured at 0h, 8h, 16h, 24h, 32h and 40h time points using ViewLux plate reader during compound treatment.
% is scaled to controls: 0 for no effect and ±100 for the full control effect.

SMILES | activity change
O=S1(=O)CCCC1 | -7.13% (inactive)
O=[Si]=O | -8.46% (inactive)
CC1CCC(C(C)(C)S)C(=O)C1 (stereo not given) | 7.39% (inactive)
NS(=O)(=O)c1ccc(Cl)c(S(N)(=O)=O)c1 | 0.705% [at 35.3 µM, stronger effect = higher value] (inactive)
C[C@H]1O[C@H](O[C@H]2[C@H](O)[C@@H](O)[C@@H](O[C@H]3[C@H](O)[C@@H](O)[C@H](O)O[C@@H]3CO)O[C@@H]2CO)[C@H](O)[C@@H](O)[C@@H]1N[C@H]1C=C(CO)[C@@H](O)[C@H](O)[C@H]1O | 10.1% [at 35.3 µM, stronger effect = higher value] (inactive)
Nc1nc(=O)n([C@@H]2O[C@H](CO)[C@@H](O)[C@@H]2F)cc1I | -15.1% [at 35.3 µM, stronger effect = higher value] (inactive)
O=c1[nH]c(=O)c2ccccc2o1 | 0.871% [at 35.3 µM, stronger effect = higher value] (inactive)
CCNC(=O)/C=C/c1cccc(Br)c1 | 5.18% [at 35.3 µM, stronger effect = higher value] (inactive)
C=CCOCC(O)CCl (stereo not given) | 1.79% (inactive)
Nc1c(NC/C=C\COc2cc(CN3CCCCC3)ccn2)c(=O)c1=O | 3.09% [at 15.8 µM, stronger effect = higher value] (inactive)
CC(C)=CC(C)(C)C | -9.19% (inactive)
COC(=O)CCC(=O)O | 1.93% (inactive)
O=S(=O)(O)SSS(=O)(=O)O | 8.06% (inactive)
C=CCOc1cc(Cl)ccc1C(=O)NCCN(CC)CC | -5.9% [at 35.3 µM, stronger effect = higher value] (inactive)
O=C1c2ccccc2-c2ccccc21 | -2.78% (inactive)
Nc1cc(C(=O)O)ccc1Cl | -8.92% (inactive)
C1CCN2C[C@@H]3C[C@@H](CN4CCCC[C@@H]34)[C@H]2C1 | -0.188% [at 35.3 µM, stronger effect = higher value] (inactive)
CC(C)COC(=O)/C=C/c1ccccc1 | -1.61% (inactive)
C1=CCC(c2ccccc2)CC1 (stereo not given) | 0.714% (inactive)
NC(=O)NC(=O)Cc1ccccc1 | -1.31% [at 35.3 µM, stronger effect = higher value] (inactive)

SMILES | activity change
CCC1COC(=O)O1 (stereo not given) | -9.32% (inactive)
Nc1ccc(S(=O)(=O)NC(=O)c2ccccc2)cc1 | 1.01% [at 35.3 µM, stronger effect = higher value] (inactive)
CC(C)CCC(=O)CCC(C)C | -5.72% (inactive)
COc1ccc(NS(=O)(=O)c2ccc(N)cc2)nn1 | 7.16% [at 35.3 µM, stronger effect = higher value] (inactive)
CC(C)CCCCCCOC(=O)C1CCCCC1C(=O)OCCCCCCC(C)C (stereo not given) | 2.85% (inactive)
Nc1ccc(S(=O)(=O)Nc2ccccn2)cc1 | 0.893% [at 35.3 µM, stronger effect = higher value] (inactive)
CCCCC/C=C/CC(=O)OC | -8.03% (inactive)
Cc1ccc(S(=O)(=O)NC(=O)NC2CCCCCCC2)cc1 | 13.1% [at 35.3 µM, stronger effect = higher value] (inactive)
O=C1NC2NC(=O)NC2N1 (stereo not given) | -9.14% (inactive)
C[C@H](CCC(=O)O)[C@H]1CC[C@H]2[C@@H]3[C@H](O)C[C@@H]4C[C@H](O)CC[C@]4(C)[C@H]3C[C@H](O)[C@]12C | -0.717% [at 35.3 µM, stronger effect = higher value] (inactive)
Cc1ccccc1N1CCN(CCc2nnc3n2CCCC3)CC1 | -23.4% [at 35.3 µM, stronger effect = higher value] (inactive)
O=C(O)c1ccc(OCCN2CCCCC2)cc1 | -18.2% [at 35.3 µM, stronger effect = higher value] (inactive)
CCC(=O)OCCC(C)CCC=C(C)C (stereo not given) | 2.08% (inactive)
CCS(=O)(=O)CCn1c([N+](=O)[O-])cnc1C | 0.458% [at 35.3 µM, stronger effect = higher value] (inactive)
O=C(O)c1ccccc1C(=O)OCc1ccccc1 | -4.08% (inactive)
O=C1OC(=O)c2ccccc21 | -0.0781% (inactive)
CN[C@@H]1[C@@H](O)[C@@H](O[C@@H]2[C@H](O)[C@H](O[C@H]3OC(CN)=CC[C@H]3N)[C@@H](N)C[C@H]2N)OCC1(C)O (stereo not given in full) | 1.73% [at 35.3 µM, stronger effect = higher value] (inactive)
CCC(CO)CO | -5.28% (inactive)
Nc1cc(S(=O)(=O)O)ccc1S(=O)(=O)O | -7.26% (inactive)
CCCCCCCC/C=C\CCCCCCCC(=O)OC[C@@H](O)[C@H]1OC[C@H](O)[C@H]1O | -12.5% (inactive)
